# According to PubChem BioAssay:
# Where “and” joins values, the source holds several entries; their conditions need not be identical. Identical values can stand only once. Inconclusive results are not listed. Calls of active or inactive are those of the source. Unless noted, how the calls were made is not given here.
# Key:
# [1] = antimalarial activity against Dd2 strain (AID 2302;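 active means growth inhibition above 50% at the single 2 µM test dose, taken to imply half-maximal potency below 2 µM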;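 further: 0% = DMSO untreated growth and 100% = chloroquine plus artemisinin killed control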); conditions: P. falciparum Dd2 in RBCs, LDH growth readout, 72 h; at 2 µM; stronger effect = higher value
# [2] = HepG2 cytotoxicity, primary screen, cytotoxicity control for P. falciparum antimalarial project, cell-based, ATP luminescence (AID 2303;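 active means inhibition above 50%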;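 further: 0% = DMSO wells and 100% = digitonin-killed cells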); conditions: HepG2 viability, 24-48 h, at 10 µM, stronger effect = higher value
# [3] = target: L-lactate dehydrogenase (Plasmodium falciparum (isolate CDC / Honduras)) (UniProt Q27743); assay: PfLDH activity inhibition – cell lysate, 3D7 strain, counter-screen for P. falciparum growth inhibition project (AID 2304);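 further: 0% = vehicle and 100% = reference inhibitor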; conditions: P. falciparum 3D7 crude extract, LDH APAD/NBT absorbance; at 2 µM; stronger effect = higher value
# Sequence of L-lactate dehydrogenase (Plasmodium falciparum (isolate CDC / Honduras)) (Q27743 whole entry, looked up): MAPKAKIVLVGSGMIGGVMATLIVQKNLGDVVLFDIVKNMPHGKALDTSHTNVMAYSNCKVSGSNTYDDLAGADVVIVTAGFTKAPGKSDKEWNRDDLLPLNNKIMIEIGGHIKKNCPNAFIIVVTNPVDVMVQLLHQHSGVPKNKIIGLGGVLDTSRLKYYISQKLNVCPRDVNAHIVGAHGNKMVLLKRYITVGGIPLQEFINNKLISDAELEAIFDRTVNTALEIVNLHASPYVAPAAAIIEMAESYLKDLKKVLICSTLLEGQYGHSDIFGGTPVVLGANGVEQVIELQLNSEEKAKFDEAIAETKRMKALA
# [4] = inhibition of 3D7 malaria parasite growth – strain 3D7 (AID 2306);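 further: 0% = DMSO wells and 100% = chloroquine plus artemisinin control wells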; conditions: P. falciparum 3D7 erythrocytic growth, LDH absorbance, 72 h; at 2 µM; stronger effect = higher value
# [5] = circadian clock period modulators, cell-based, LOPAC library, luminescence reporter (AID 2774); conditions: circadian reporter cells, at 7 µM, actives lie on both sides;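 further: values are relative to mean of DMSO wells on each plate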
# [6] = target: ATP-dependent translocase ABCB1 (Homo sapiens) (UniProt P08183); assay: MDR1 (ABCB1) efflux transporter inhibition, cell-based (AID 377; in the data active means fluorescence slope change above about 50%); conditions: MDR1-expressing cells, fluorescent substrate accumulation slope; stronger effect = higher value; concentration not given here
# Sequence of ATP-dependent translocase ABCB1 (Homo sapiens) (P08183 whole entry, looked up): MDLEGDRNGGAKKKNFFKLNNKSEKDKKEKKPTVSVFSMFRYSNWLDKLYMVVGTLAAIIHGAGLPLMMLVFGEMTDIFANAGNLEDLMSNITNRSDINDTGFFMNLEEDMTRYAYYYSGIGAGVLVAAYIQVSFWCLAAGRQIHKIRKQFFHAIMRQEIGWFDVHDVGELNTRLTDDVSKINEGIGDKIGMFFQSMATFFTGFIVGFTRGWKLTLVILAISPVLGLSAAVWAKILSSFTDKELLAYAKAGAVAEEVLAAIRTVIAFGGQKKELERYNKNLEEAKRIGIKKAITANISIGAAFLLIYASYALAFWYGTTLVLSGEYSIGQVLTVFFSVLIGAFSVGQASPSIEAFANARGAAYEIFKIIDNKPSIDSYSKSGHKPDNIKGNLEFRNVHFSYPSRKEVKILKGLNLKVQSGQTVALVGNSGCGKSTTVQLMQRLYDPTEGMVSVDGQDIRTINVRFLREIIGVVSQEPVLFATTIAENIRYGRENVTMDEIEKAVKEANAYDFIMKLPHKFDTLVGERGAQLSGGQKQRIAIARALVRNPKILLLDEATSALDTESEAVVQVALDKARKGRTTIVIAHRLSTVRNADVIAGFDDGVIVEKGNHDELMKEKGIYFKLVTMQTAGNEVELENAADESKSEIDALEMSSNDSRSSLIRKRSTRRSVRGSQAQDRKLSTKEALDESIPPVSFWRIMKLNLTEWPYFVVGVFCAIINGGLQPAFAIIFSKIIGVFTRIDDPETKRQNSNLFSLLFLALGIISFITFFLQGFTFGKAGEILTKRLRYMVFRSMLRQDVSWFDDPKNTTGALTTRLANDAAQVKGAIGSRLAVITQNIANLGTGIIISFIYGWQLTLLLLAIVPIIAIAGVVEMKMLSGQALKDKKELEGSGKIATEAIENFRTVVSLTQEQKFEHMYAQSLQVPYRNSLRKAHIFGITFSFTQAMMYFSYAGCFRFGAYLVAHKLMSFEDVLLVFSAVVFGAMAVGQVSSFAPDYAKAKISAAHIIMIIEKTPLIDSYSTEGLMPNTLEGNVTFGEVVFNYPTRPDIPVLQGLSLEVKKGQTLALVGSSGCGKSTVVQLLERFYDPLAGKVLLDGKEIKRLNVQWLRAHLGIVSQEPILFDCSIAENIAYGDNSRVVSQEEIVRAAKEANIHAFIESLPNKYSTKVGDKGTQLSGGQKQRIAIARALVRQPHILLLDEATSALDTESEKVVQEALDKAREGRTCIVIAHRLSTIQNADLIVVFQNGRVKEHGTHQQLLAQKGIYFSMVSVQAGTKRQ
# [7] = liver-stage malaria parasite growth inhibition, primary screen, cell-based, HepG2, luciferase luminescence, HepG2 viability (AID 624349; in the data active means parasite load remaining mostly below about 12%, no sharp cut-off; inactive means mostly above about 10%;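 further: 100% = mean of DMSO negative control wells on the same plate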); conditions: P. berghei liver stage in HepG2, luciferase luminescence, concentration not given here; parasite load remaining: stronger effect = lower value; viability: measured here: HepG2 viability without parasites
# [8] = hESC survival regulators, cell-based (AID 493140); conditions: human embryonic stem cell survival screen; stronger effect = higher value;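 further: cells exposed to compounds for four days before counting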
# [9] = system: Hepatitis C virus NS3 helicase; assay: HCV NS3 helicase inhibitors, primary screen, biochemical, fluorescence polarization, LOPAC1280 library (AID 687035; in the data active means inhibition above about 37%); conditions: Purified HCV NS3 helicase, Cy5-dT15 ssDNA binding fluorescence polarization; stronger effect = higher value; concentration not given here
# [10] = Cy5 fluorescence quenching or enhancement artefacts, artefact control for HCV NS3 helicase inhibitor project, biochemical, LOPAC1280 (AID 687037); conditions: Cy5-DNA-NS3h complex fluorescence interference counterscreen
smiles,measurement,setting,value
C#CCOc1ccc(CC(C)NCC(O)c2cccc(C(F)(F)F)c2)cc1 (stereo not drawn),growth inhibition,[1],74% (active) and 84% (active)
same,inhibition,[2],5% (inactive) and 28% (inactive)
same,inhibition,[3],1% (inactive) and -2% (inactive)
same,growth inhibition,[4],90% (active) and 93% (active)
C=CCN1CCC2(C)c3cc(O)ccc3CC1C2C (stereo not drawn),period change,[5],-0.18 h (inactive)
CC[C@H](CO)NC(=O)[C@@H]1C=C2c3cccc4[nH]cc(c34)C[C@H]2N(C)C1,fluorescence slope change,[6],0.6% (inactive)
same,parasite load remaining,[7],67.8% (inactive)
same,viability,[7],73.1%
CN1CCc2cc3c(c4c2C1Cc1ccccc1-4)OCO3 (stereo not drawn),fluorescence slope change,[6],11.3% (inactive)
C=C1C2C[C@@]3(C4CC5C6(C3C[C@@H]2O)[C@@H](O)CC[C@@]5(C)CN(CC)[C@H]46)[C@@H]1O (stereo partly drawn),fluorescence slope change,[6],24.6% (inactive)
same,survival,[8],5.92 (inactive)
CO[C@@H]1C=C2CCN(C)[C@@H]2C2c3cc4c(cc3C(=O)OC21)OCO4 (stereo partly drawn),fluorescence slope change,[6],12.6% (inactive)
same,survival,[8],4.75 (inactive)
C#C[C@]1(O)CCC2C3CCC4=CC(=O)CC[C@]4(C)C3CC[C@@]21C (stereo partly drawn),fluorescence slope change,[6],63.9% (active)
same,survival,[8],10.7 (inactive)
same,parasite load remaining,[7],97.8% (inactive)
same,viability,[7],86.3%
CCN(CC)C(=O)N[C@H]1C[C@@H]2c3cccc4[nH]cc(c34)C[C@H]2N(C)C1,survival,[8],6 (inactive)
O=P(O)(O)Cc1ccccc1,survival,[8],126 (inactive)
CCCCC[C@@H](/C=C/C=C\CCCCCCCCCC(=O)O)OO,survival,[8],112 (inactive)
CCN(CC)C(=O)N[C@H]1C=C2c3cccc4[nH]cc(c34)C[C@H]2N(C)C1,fluorescence slope change,[6],136% (active)
same,period change,[5],0.33 h (inactive)
same,survival,[8],19.8 (inactive)
same,parasite load remaining,[7],92.5% (inactive)
same,viability,[7],87.9%
C=C[C@]12CN(C)C3C4COC(CC41)[C@]1(C(=O)Nc4ccccc41)[C@@H]32 (stereo partly drawn),fluorescence slope change,[6],13.5% (inactive)
same,survival,[8],4 (inactive)
CC(=O)OC(C)C(C)C(=O)OC[C@]12C(C)[C@H]3O[C@@H]1C[C@]1(C)C(=CCC4[C@@]5(C)CCC(OC6O[C@H](C(=O)O)[C@H](O[C@H]7O[C@@H](CO)[C@@H](O)[C@@H](O)[C@@H]7O)[C@H](O)[C@H]6O[C@@H]6OO[C@@H](O)[C@H](O)[C@@H]6O)[C@](C)(CO)C5CC[C@]41C)[C@@H]2CC3(C)C (stereo partly drawn),survival,[8],2.17 (inactive)
C=C[C@@H]1CN2CCC1C[C@@H]2[C@@H](O)c1ccnc2ccccc12 (stereo partly drawn),fluorescence slope change,[6],13.4% (inactive)
COc1cc(CC(C)N)c(OC)cc1I (stereo not drawn),period change,[5],-0.11 h (inactive)
same,inhibition,[9],-3% (inactive)
same,fluorescence ratio (interference),[10],1 (inactive)
C=C(C(=O)OC1CC2[C@@H]3O[C@@H]3[C@@H](C1)N2C)c1ccccc1 (stereo partly drawn),fluorescence slope change,[6],4.6% (inactive)
CC[C@@H](C)C(=O)O[C@H]1[C@H](O)[C@H]2[C@@H](CN3C[C@@H](C)CC[C@H]3[C@@]2(C)O)C2C[C@]34O[C@@]5(O)[C@@H](OC(=O)C(C)(O)CC)CC[C@@]3(C)[C@@H]5[C@@H](OC(C)=O)[C@@H](OC(C)=O)[C@H]4[C@@]21O (stereo partly drawn),fluorescence slope change,[6],24.2% (inactive)
same,survival,[8],6.33 (inactive)
same,parasite load remaining,[7],72.4% (inactive)
same,viability,[7],77.1%
C[C@@H]1CCC2[C@H](C)C3CC[C@@]4(O)[C@@H]5CC(=O)[C@H]6CC(=O)CC[C@]6(C)C5C[C@H]4[C@@H]3CN2C1 (stereo partly drawn),fluorescence slope change,[6],16.8% (inactive)
CC/C=C\C[C@@H](/C=C/C=C\C/C=C\C/C=C\CCCC(=O)O)OO,survival,[8],90.4 (inactive)
CN(C)Cc1c[nH]c2c(OCc3ccccc3)cccc12,fluorescence slope change,[6],61.1% (active)
C#CC1(O)CC[C@H]2[C@@H]3CCC4=CCCC[C@@H]4[C@H]3CC[C@@]21C (stereo partly drawn),survival,[8],37.7 (inactive)
NCCC(O)C(=O)NC1CC(N)C(OC2OC(CN)C(O)[C@H](O)[C@@H]2N)[C@H](OC2O[C@H](CO)[C@@H](O)[C@@H]2O)[C@@H]1O (stereo partly drawn),fluorescence slope change,[6],51.6% (active)
same,survival,[8],4.17 (inactive)
CC1OC(OC2/C=C/C=C/C=C/C=C/CC/C=C/C=C/[C@H](C)[C@@H](O)[C@@H](C)[C@H](C)OC(=O)CC(O)CC(O)CC(O)CCC(O)C(O)C[C@]3(O)CC(O)C(C(=O)O)C(C2)O3)C(O)C(N)C1O (stereo partly drawn),fluorescence slope change,[6],108% (active)
same,survival,[8],8.92 (inactive)
same,parasite load remaining,[7],78.6% (inactive)
same,viability,[7],74%
C=C(C)[C@@H]1[C@H]2OC(=O)[C@@H]1[C@]1(O)C[C@H]3O[C@]34C(=O)OC2[C@]14C (stereo partly drawn),fluorescence slope change,[6],18.3% (inactive)
same,survival,[8],4 (inactive)
CCC1C2CC3[C@@H]4N(C)c5ccccc5[C@]45CC(C2[C@H]5O)N3[C@@H]1O (stereo partly drawn),fluorescence slope change,[6],67.5% (active)
same,survival,[8],5.33 (inactive)
same,parasite load remaining,[7],65.3% (inactive)
same,viability,[7],70.7%
